High-throughput results as filed in PubChem.
Mtb RmlCD inh = inhibitors of Mycobacterium tuberculosis RmlC and RmlD coupled enzymes | RmlC+RmlD coupled enzyme assay, percent inhibition; primary screen in compound mixtures | inhibition, % at 3.6 µM | hit rate 0.03% among 160,000; in the data active means inhibition mostly above about 34%, no sharp cut-off
Target sequence (P9WH09 whole entry, looked up): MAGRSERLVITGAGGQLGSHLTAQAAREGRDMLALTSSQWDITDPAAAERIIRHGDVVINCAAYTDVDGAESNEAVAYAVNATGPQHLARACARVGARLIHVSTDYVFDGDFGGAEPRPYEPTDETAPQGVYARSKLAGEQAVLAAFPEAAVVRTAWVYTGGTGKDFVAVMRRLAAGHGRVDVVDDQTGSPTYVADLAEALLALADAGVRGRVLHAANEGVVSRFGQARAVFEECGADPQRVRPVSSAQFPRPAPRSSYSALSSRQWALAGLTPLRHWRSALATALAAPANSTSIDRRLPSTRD
Target sequence (P9WH11 whole entry, looked up): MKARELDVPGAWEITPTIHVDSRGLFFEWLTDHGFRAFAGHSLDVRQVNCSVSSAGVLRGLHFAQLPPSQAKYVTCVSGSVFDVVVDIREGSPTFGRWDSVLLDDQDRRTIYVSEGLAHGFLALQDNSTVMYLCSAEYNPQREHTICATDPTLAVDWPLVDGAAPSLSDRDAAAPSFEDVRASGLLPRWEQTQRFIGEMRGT
An asterisk follows results filed as active. The sample as a whole holds a higher share of hits than the screen did.

SMILES | Mtb RmlCD inh
COCCCn1c(=N)c(C(=O)NCC2CCCO2)cc2c(=O)n3cccc(C)c3nc21 (centres undefined) | -4
COc1cccc(/C=N/NC(=O)c2cc3c(OC)cccc3[nH]2)c1O | 69*
COCCn1c(C(C)C)nc2ccccc21 | 8
Nc1c2ccccc2nc2ccccc12 | -8
Cc1cc(OCc2nn[nH]n2)c2c(C)c(Cc3ccccc3)c(=O)oc2c1 | 21
CC(=O)Nc1sc(/C(C#N)=C/c2ccc(Cl)c(Cl)c2)nc1-c1ccc(C)cc1 | 75*
CC(=O)c1ccccc1OC(=O)CCN1C(=O)c2ccccc2C1=O | -5
Nc1nn(-c2ccccc2)nc1C(=O)OCc1ccccc1 | 9
NC1=NS(=O)(=O)NC1c1ccc(F)cc1 (centres undefined) | 11
COc1cc(C(=O)N/N=C/c2sc(N3CCOCC3)nc2-c2ccccc2)cc(OC)c1OC | -12
O=C(Nc1ccccc1O)c1c(O)c2c([nH]c1=O)CCCC2 | 3
COc1ccc(OC)c(/C=N/NC(=O)c2cc3c(OC)cccc3[nH]2)c1 | -5
Fc1cccc2sc(N3CCCC3)nc12 | -6
CCCCCCOc1ccc(NC(=O)CC2C(=O)N(CC)C(=S)N2Cc2ccco2)cc1 (centres undefined) | -13
Cn1nnnc1SCc1ccc([N+](=O)[O-])cc1 | 0
CC1CCN(S(=O)(=O)c2cccc(C(=O)Nc3ccccc3)c2)CC1 | -1
CCCCCN(C(=O)NC(=O)Nc1ccc(C)cc1)S(=O)(=O)c1ccccc1 | 4
Cc1ccc2c(c1)c1ncnc(N3CCC4(CC3)OCCO4)c1n2C | 10
COc1ccc(CNC(=O)CCSCc2cccc(Cl)c2)c(OC)c1 | 2
O=c1oc2c(CN3CCOCC3)c(O)ccc2c2c1CCCC2 | 44*
COc1ccc(OC)c2[nH]c(=O)c(CCNC(C)=O)cc12 | -10
CCCn1c(=N)c(C(=O)NCC2CCCO2)cc2c(=O)n3cccc(C)c3nc21 (centres undefined) | 109*
Cc1cccn2c(=O)c(C=NCCO)c(Nc3ccc(Cl)cc3)nc12 | -5
COc1ccc(-c2cc(C(F)(F)F)n3nc(C(=O)N4CCC5(CC4)OCCO5)cc3n2)cc1OC | -4
COc1ccc(-c2ccnc3c(C#N)cnn23)cc1 | 44*
SMILES | Mtb RmlCD inh
CCCCNC(=O)c1cc2c(=O)n3cccc(C)c3nc2n(Cc2ccccc2)c1=N | -5
O=C(Nc1nccs1)c1cc(-c2ccco2)nc2ccccc12 | 8
CCN1CCN(CCCNC(=O)c2cc3cc4ccc(OC)cc4nc3o2)CC1 | -3
COC(=O)Cc1c(C)c2ccc(OC(=O)c3ccco3)cc2oc1=O | 83*
O=c1oc2c(CN3CCOCC3)c(O)c(Cl)cc2c2c1CCCC2 | 2
CN(C)c1c2ccccc2nc2c(F)c(F)c(F)c(F)c12 | 41*
COc1ccc2cc3cc(C(=O)NCCCN4CCOCC4)oc3nc2c1 | 51*
Cc1ccc(NC(=O)c2sc(N)nc2-c2ccc([N+](=O)[O-])cc2)c(C)c1 | -8
CC1CCCC(C)N1CC(C)(C)NS(=O)(=O)c1ccc(Cl)cc1 (centres undefined) | 10
COc1cccc2c(=O)cn[nH]c12 | -1
Cc1cccn2c(=O)c(C=Nc3ccccc3)c(NCCO)nc12 | 55*
CC1(C)c2ccccc2-n2c1cc1oc(=O)cc(O)c1c2=O | 37
Cc1cc(C)c2c(N)c(C(=O)c3ccccc3)sc2n1 | 5
CCC(C)(C)NC(=O)CN(Cc1ccccc1Cl)C(=O)CCC(=O)Nc1cc(C)ccn1 | -8
Cc1cc(C)c2[nH]c(=O)c(CN(Cc3cccnc3)C(=S)NCCCN(C)C)cc2c1 | -10
COc1cccc(CN2CCN(Cc3nc(C(C)C)cs3)CC2CCO)c1 (centres undefined) | 2
COC(=O)Cc1c(C)c2cc(Cl)c(OC(=O)c3ccco3)cc2oc1=O | 21
CCn1c(-c2ccco2)nc2ccccc21 | -2
COc1ccc(/C=N/NC(=O)c2sc3nc(C)cc(C)c3c2N)cc1 | -2
COC(=O)Cc1c(C)c2ccc(OC(C)C)cc2oc1=O | -9
CC(C)CC(=O)NS(=O)(=O)c1ccc(NS(C)(=O)=O)cc1 | 8
CCn1ccnc1[C@@H]1C[C@H]2CN(c3ccccc3OC)C(=O)[C@]23CCCN13 | -12
COc1cccc(CSc2ccc(S(=O)(=O)N3CCOCC3)cc2C(=O)NCC2CCCO2)c1OC (centres undefined) | -7
N#C/C(=C\c1cccnc1)c1nc2ccccc2[nH]1 | 14
COc1ccc(-c2cc(C(F)(F)F)n3nc(C(=O)Nc4cc(C)on4)cc3n2)cc1OC | 10
SMILES | Mtb RmlCD inh
COc1ccccc1NC(=O)COc1ccccc1C(=O)Nc1ccccc1 | -10
COCCCn1c(=N)c(C(=O)NCC2CCCO2)cc2c(=O)n3ccccc3nc21 (centres undefined) | 0
CO/N=C/c1cccn1-c1nccc(N(C)C)c1C#N | 1
COc1ccc(-c2cc(C(F)(F)F)n3nc(C(=O)N(C)Cc4ccccc4)cc3n2)cc1OC | 40*
O=C(Nc1nc2ccccc2s1)c1cc(-c2ccco2)nc2ccccc12 | 37*
C=CCN(c1ccccc1C(=O)O)S(=O)(=O)/C=C/c1ccccc1 | 7
Cc1cc(C)c(NC(=O)COc2ccccc2C(=O)Nc2ccc3c(c2)oc2ccccc23)c(C)c1 | 99*
COc1cccc(/C=N/NC(=O)c2cc3c(OC)cccc3[nH]2)c1OC | -7
CCNC(=O)c1cc2c(=O)n3cccc(C)c3nc2n(CCc2ccccc2)c1=N | 32*
CCOc1cc(/C=N\Nc2nc(-c3ccc(C)cc3)c(NC(C)=O)s2)ccc1O | -4
COc1ccc(-c2cc3nc(C)n(N)c(=O)c3s2)cc1 | 10
Cc1cccn2c(=O)c(C=Nc3ccc(Cl)cc3)c(NCCO)nc12 | -2
c1cc(Nc2ncnc3sccc23)cc(-c2nnc3n2CCCCC3)c1 | 32
CC(=O)Nc1sc(N/N=C/c2ccc(N(C)C)cc2)nc1-c1ccc(C)cc1 | 64*
O=C(NC(C(=O)N/N=C/c1cccnc1)c1n[nH]c(=O)c2ccccc12)c1ccccc1 (centres undefined) | -6
CCOc1ncccc1C(=O)Nc1ccc2c(C)cc(=O)oc2c1 | 2
CN(C)Cc1c(O)ccc2c3c(c(=O)oc12)CCCCC3 | 21
CCC(C)N(C(=O)COc1ccc(NC(C)=O)cc1)C1CCS(=O)(=O)C1 (centres undefined) | -12
COC(=O)c1cc(=O)c2cccc(OC)c2[nH]1 | 62*
Cc1nn(Cc2cccc(F)c2)c(C)c1NC(=O)c1c(Cl)cnn1C | 8
O=C(c1ccc([N+](=O)[O-])cc1)N1CCSC1c1cccc(Cl)c1 (centres undefined) | -8
Cc1ccc(-n2c(-c3ccco3)nc3nc4ccccc4nc32)cc1F | 7
COc1ccc2cc3cc(C(=O)NCCN4CCN(Cc5ccccc5)CC4)oc3nc2c1 | 14
ONC(=Nc1ccc(Cl)cc1)c1ccccc1 | 14
COC(=O)[C@H](CC(C)C)NC(=O)Nc1ccccc1F | 4
SMILES | Mtb RmlCD inh
O=C(c1ccccc1F)N(Cc1nc2ccccc2c(=O)[nH]1)C1CCCC1 | 12
COc1cc(/C=C(\C#N)c2nc3ccccc3s2)ccc1OCC(=O)Nc1ccccc1 | 4
COc1ccc(-c2ccnc3nc(N4CCN(c5ccccc5)CC4)nn23)cc1 | -2
NC(=O)c1nn(-c2ccccc2)nc1N | 79*
CCC(=O)Nc1cccc(C(=O)c2ccc(C)c(C)c2)c1 | 17
Cc1c2ccccc2nc2c(F)c(N(C)C)c(F)c(F)c12 | -19
N#Cc1cnn2c(-c3ccccc3)ccnc12 | 11
Cc1nn(-c2ccccc2)nc1C(N)=O | -7
